Experimental data published in PubChem BioAssay AID652015 (National Center for Advancing Translational Sciences (NCATS), 2013).
Records with an inconclusive call do not appear. Calls of active or inactive are those of the source. The call rests on the fitted dose curve; in most records, active means well fitted inhibition curve with a large enough effect; inconclusive means small, poorly fitted or top-dose-only effect; inactive means no such curve, though single readings can be large or run the other way.

biological target: Coelenterazine h 2-monooxygenase (Renilla reniformis) (UniProt P27652); experiment: qHTS Assay for Inhibitors of Sea Pansy Luciferase from the GSK Published Protein Kinase Inhibitor Set; details: purified Renilla luciferase, luminescence; series mostly up to 57.5 µM
Sequence (P27652 whole entry, looked up): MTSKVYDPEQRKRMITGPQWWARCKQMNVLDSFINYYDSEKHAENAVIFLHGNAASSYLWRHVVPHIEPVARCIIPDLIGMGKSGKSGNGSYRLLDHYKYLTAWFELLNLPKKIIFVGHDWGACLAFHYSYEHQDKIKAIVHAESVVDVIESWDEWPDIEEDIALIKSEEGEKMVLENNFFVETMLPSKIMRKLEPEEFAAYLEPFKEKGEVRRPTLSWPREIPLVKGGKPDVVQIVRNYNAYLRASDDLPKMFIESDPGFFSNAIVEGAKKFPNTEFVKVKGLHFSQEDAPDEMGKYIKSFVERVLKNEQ
Outline: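 Purified R. reniformis luciferase (1 nM final) with 5 uM coelenterazine h in 50 mM Tris acetate pH 7.5, 100 uM NaCl, 0.01% Tween-20, 0.05% BSA. A titration, about 60 uM to 300 pM; luminescence read after about 2 min.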

Potency, inactive:
CC1=C(C(=O)Nc2cc(Cl)c3[nH]ncc3c2)C(c2ccc(C(F)(F)F)cc2)CC(=O)N1 (centres undefined)
Cc1ccc(NC(=O)CC2CC2)cc1-c1ccc(C(=O)NCC2CC2)cc1
COc1cc2ncnc(Nc3ccc4c(cnn4Cc4ccccc4)c3)c2cc1OC
N#Cc1c(NC(=O)c2ccccc2F)sc2c1CCCC2
COc1ccc2cc(-c3c(-c4ccncc4)nc(-c4ccc(S(C)=O)cc4)n3C)ccc2c1 (centres undefined)
O=C(OC1CNC(C#Cc2cc3ncnc(Nc4ccc5c(cnn5Cc5ccccc5)c4)c3s2)C1)N1CCOCC1 (centres undefined)
COc1cc2ncn(-c3cc(OCc4ccccc4C(F)(F)F)c(C(N)=O)s3)c2cc1OC
COc1cccc(-n2ncc3c(NN=Cc4ccc(F)cc4)ncnc32)c1
CCS(=O)(=O)c1ccc(OC)c(Nc2ncc(-c3cccc(F)c3)o2)c1
Cc1ccc(C(=O)NC2CCCCC2)cc1-c1ccc(C(=O)NCC2CC2)cc1
N#Cc1c(NC(=O)CN2CCOCC2)sc2c1CCCC2
CS(=O)(=O)CCNCc1ccoc1-c1ccc2ncnc(Nc3ccc(OCc4ccccc4)cc3)c2c1
O=C1NC(=O)C(c2ccccc2Cl)=C1Nc1cccc(O)c1
CN1CCC(C(=O)Nc2n[nH]c3nc(-c4ccc(O)cc4)c(Br)cc23)CC1
Cc1cccc(Oc2nccc(-c3c(-c4ccc(F)cc4)ncn3C3CCNCC3)n2)c1C
NS(=O)(=O)c1ccc(N=Nc2c(O)[nH]c3ccc(C(=O)NCc4ccncc4)cc23)cc1
N#Cc1cccc(Nc2ncc(-c3ccccc3)o2)c1
CS(=O)(=O)Nc1ccc(-c2ccc3c(NC(=O)C4CC4)n[nH]c3c2)cc1
Fc1ccc(-c2ncn(C3CCNCC3)c2-c2ccnc(Oc3cccc(C(F)(F)F)c3)n2)cc1
COc1ccc(CNC(=O)c2ccc(-c3cc(-c4nnc(C)o4)ccc3C)cc2)cc1
CN(C)CCNC(=O)Nc1ccc(N(C)c2ccnc(Nc3ccc(CS(C)(=O)=O)cc3)n2)cc1
CC1=C(C(=O)Nc2ccc3[nH]ncc3c2)C(c2ccc(F)cc2)NC(=O)N1 (centres undefined)
CC(=O)Nc1cccc(C#Cc2cncnc2Nc2ccc(OCc3cccc(F)c3)c(Cl)c2)n1
Clc1ccc(-c2nn3ncccc3c2-c2ccnc(Nc3ccccc3)n2)cc1
Cc1ccc(C(=O)NC(C)C)cc1-c1ccc(C(=O)NCC2CC2)cc1
CS(=O)(=O)CCNCc1cc(-c2cc3c(Nc4ccc(OCc5cccc(F)c5)c(Cl)c4)ncnc3s2)cs1
COc1cc(C=NNc2ncnc3c2cnn3Cc2ccccc2)ccc1O
CCN1CCC(CC(=O)Nc2n[nH]c3nnc(-c4cccc(F)c4F)cc23)CC1
NC(=O)c1sc(-n2cnc3ccc(C(F)(F)F)cc32)cc1OCc1ccccc1Br
CCn1c(-c2nonc2N)nc2cncc(C(=O)NCCNC)c21
Nc1ncnc2occ(-c3ccc(NC(=O)Nc4cc(C(F)(F)F)ccc4F)cc3)c12
CC(=O)NCc1cccc(C#Cc2cncnc2Nc2ccc(OCc3cccc(F)c3)c(Cl)c2)c1
CCOc1ccc2c(-c3ccnc(Nc4cc(OC)cc(C(F)(F)F)c4)n3)cnn2n1
NCc1ccc(-c2nc(-c3ccc(Cl)c(O)c3)c(-c3ccncc3)[nH]2)cc1
Clc1ccc(CNc2nccc(-c3cnn4ncccc34)n2)cc1
CCCNc1cccc(-n2ncc3c(NN=Cc4ccncc4)ncnc32)c1
CCc1cccc(CC)c1C=Cc1cncc(C(=O)NC)c1
c1ccc(-c2[nH]ncc2-c2ccnc(-c3ccc(OCCn4ccnc4)cc3)c2)nc1
COc1ccccc1Oc1nccc(-c2c(-c3ccc(F)cc3)ncn2C2CCNCC2)n1
